Drawing on PubChem BioAssay (EPA / NIEHS), this text covers outcome and AC50 for 37 compounds.

Inconclusive results are not listed. The source holds several records for some structures; these can differ, active in one and inactive in another. The source made the active and inactive calls. How the source made its calls: active means hit-call score of the fitted dose curve at least 0.9, where 1 is the maximum; inconclusive means response in the unintended direction; inactive means score below 0.9.

A short description of this assay: TOX21_p53_BLA_p3_viability: Viability Assessment in the Tox21 HCT-116 p53 Agonism Beta-lactamase Assay, Phase 3 (AID 2283593).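 Further: cells exposed to compound for 16 h before reading.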 The source says: TOX21_p53_BLA_p3 is a cell-based, single-readout assay that uses HCT116, a human intestinal cell line, […] in a 1536-well plate.TOX21_p53_BLA_p3_viability is an assay readout measuring cellular ATP content and detected with CellTiter-Glo Luciferase-coupled ATP quantitation.TOX21_p53_BLA_p3_viability used a type of viability reporter where loss-of-signal activity can be used to understand changes in the cell viability. Furthermore, this assay endpoint can be referred to as a secondary readout, because this assay has produced multiple assay endpoints where this one serves a viability function. To generalize the intended target to other relatable targets, this assay endpoint is annotated to the cell cycle intended target family, where the subfamily is cytotoxicity.
Thawing Method: Place 14 mL of pre-warmed thaw medium into a 15 mL of conical tub. Remove the vial of cells to be thawed from liquid nitrogen and thaw rapidly by placing at 37C in a water bath with gentle agitation for 1-2 minutes. Decontaminate the vial by wiping with 70% ethanol before opening in a biological safety cabinet. Transfer the vial contents drop-wise into 14 mL of thaw medium in a sterile 15-mL conical tub. Centrifuge cells at 900 rpm for 4 minutes and resuspend in thaw medium. Transfer contents to the T75 tissue culture flask containing Thaw Medium and place flask in a humidified 37C/5% CO2 incubator. Switch to growth medium at first passage.Propagation Method: Aspirate medium, rinse once in DPBS, add 0.25% Trypsin/EDTA and swirl to coat the cell evenly. Add an equal volume of Growth Medium to inactivate Trypsin after 2-3 minutes incubation at 37C. Centrifuge cells at 900 rpm for 4 minutes and resuspend in growth medium. Cell should be passage or fed at least twice a week.Assay Protocol: Harvest cells from culture in growth medium and resuspend in assay medium. 2.2 Dispense 4000 cells/5 uL/well into 1536-well black/clear bottom plates using a Multidrop dispenser. After the cells were incubated at 37C for 5 hours, 23 nL of compounds dissolved in DMSO were transferred to the assay plate by a PinTool resulting in a 217-fold dilution. Incubate the plates for 16 hours at 37C, 5% CO2. Add 1 uL of 6X LiveBLAzer FRET B/G (CCF4-AM) Substrate Mixture to each well using a BioRAPTR dispenser and incubate the plates at room temperature for 2 hours. Measure fluorescence intensity at 460 and 530 nm emission and 405 nm excitation by an Envision detector. Data is expressed as the ratio of 460nm/530nm emissions. Add 4 uL of Cell-titer Glo to each well using BioRAPTR and incubate the plates at room temperature for […]. For cell viability readout that measures cytotoxicity, 4 ul/well of CellTiter-Glo reagent was added into the assay plates using a Flying Reagent Dispenser. After 30 min incubation at room temperature, the luminescence intensity in the plates was measured using a ViewLux plate reader.
By AC50 is commonly meant the midpoint of the concentration-response curve, whichever way the signal moves. As to `CCCCC/C=C\C/C=C\CCCCCCCC(=O)O`, the call was inactive and the AC50 is 47.2 µM (active).

Regarding `CC(C)[N+](C)(CCOC(=O)C1c2ccccc2Oc2ccccc21)C(C)C`, the result was inactive.

For `CCCCCCCCCCCC(=O)OCC`, the outcome was inactive.

As for `CC(CC(C)C)=NO`, the call was inactive.

In the case of `O=C(Cl)c1c(Cl)c(Cl)c(C(=O)Cl)c(Cl)c1Cl`, the compound was classed as inactive.

Consider `Oc1c(Cl)cc(Cl)c(Cl)c1Cl`, for which the compound was called inactive.

In the case of `CC(C)(c1ccccc1)c1ccc(Nc2ccc(C(C)(C)c3ccccc3)cc2)cc1`, the outcome was inactive.

As for `CC(CCC(=O)O)(c1ccc(O)cc1)c1ccc(O)cc1`, the result was inactive.

Turning to `CCCCCCCCCCCCCC(=O)OC(C)C`, the result was inactive.

Regarding `Clc1cc(Cl)c(Cl)c(Cl)c1Cl`, the outcome was inactive.

For the compound `CCCCCCCCCCCCc1ccc(O)cc1`, the AC50 is 39.9 µM (active).

In the case of `Cc1cc(C)n(CO)n1`, the call was inactive.

Turning to `Cc1ccccc1CCO`, the result was inactive.

On to `Oc1ccc(/C=C/c2cc(O)cc(O)c2)cc1`, for which the result was inactive.

Turning to `CC(Cl)COP(=O)(OCC(C)Cl)OCC(C)Cl` (stereo not given), the compound was classed as inactive.

`CCCCCCO`: the compound was called inactive.

Take `CCCCC1C(=O)N(c2ccccc2)N(c2ccccc2)C1=O`: the result was inactive.

In the case of `CC1C(C)(C)C2=C(C(=O)CCC2)C1(C)C` (stereo not given), the result was inactive.

In the case of `N#CC1(N)CCCCC1`, the call was inactive.

Turning to `CCCCC(=O)O`, the compound was classed as inactive.

Regarding `C/C=C/C=C/CCCCCCCO`, the call was inactive.

For `CN(C)Cc1cc(CN(C)C)c(O)c(CN(C)C)c1`, the result was inactive.

On to `C=C[C@@]1(C)CC(=O)[C@]2(O)[C@@]3(C)[C@@H](O)CCC(C)(C)[C@@H]3[C@H](O)[C@H](OC(C)=O)[C@@]2(C)O1`, for which the call was inactive.

Turning to `Cc1c(C(=O)c2c[nH]n(C)c2=O)ccc(S(C)(=O)=O)c1C1=NOCC1`, the outcome was inactive.

With `C=CC(=O)OCCCCCCOC(=O)C=C`, the outcome was inactive.

Take `COc1ccc(C(=O)/C(Br)=C\C(=O)O)cc1`: the compound was called inactive and the AC50 is 74.8 µM (active).

For `C[Si](C)(C)N[Si](C)(C)C`, the compound was called inactive.

Consider `O=C(C=Cc1ccccc1)OCCc1ccccc1`, for which the compound was classed as inactive.

Turning to `O=C(O)C1CCC(C(=O)O)CC1` (stereo not given), the call was inactive.

In the case of `O=C(O)/C=C/c1ccccc1`, the call was inactive.

With `O=C(O[C@@H]1Cc2c(O)cc(O)cc2O[C@@H]1c1cc(O)c(O)c(O)c1)c1cc(O)c(O)c(O)c1`, the compound was called inactive.

Turning to `CN(C)c1ccc2nc3ccc(=[N+](C)C)cc-3sc2c1`, the AC50 is 23 µM (active) and the result was inactive.

With `CC(C)OC(=O)c1ccccc1`, the call was inactive.

Take `C=C(C)C(=O)OCC(O)COc1ccc(C(C)(C)c2ccc(OCC(O)COC(=O)C(=C)C)cc2)cc1` (stereo not given): the call was inactive.

With `CC(C)=CCCC(C)=CC#N`, the compound was classed as inactive.

On to `CC(C)(O)Cc1ccccc1`, for which the compound was classed as inactive.

Consider `CC1=CCC(C(C)C)C=C1` (stereo not given), for which the compound was called inactive.
